# Screening results: PubChem, National Center for Advancing Translational Sciences (NCATS)
# FLuc modulator: counter-screen for miR-21 project: firefly luciferase inhibitors or activators. P08659. purified FLuc, Km substrates, luminescence inhibition. Potency, µM (titrated, usually from 57.5 µM), for inactives: at the highest dose activity change, negative = inhibition, usual class: inhibitors. 360,000 compounds, 6.9% hits. AID 588342;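 further: plate controls were vehicle for no effect and reference inhibitor for full effect; nearly all actives have a fitted effect of over 55% in size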
# Target sequence (P08659 whole entry, looked up): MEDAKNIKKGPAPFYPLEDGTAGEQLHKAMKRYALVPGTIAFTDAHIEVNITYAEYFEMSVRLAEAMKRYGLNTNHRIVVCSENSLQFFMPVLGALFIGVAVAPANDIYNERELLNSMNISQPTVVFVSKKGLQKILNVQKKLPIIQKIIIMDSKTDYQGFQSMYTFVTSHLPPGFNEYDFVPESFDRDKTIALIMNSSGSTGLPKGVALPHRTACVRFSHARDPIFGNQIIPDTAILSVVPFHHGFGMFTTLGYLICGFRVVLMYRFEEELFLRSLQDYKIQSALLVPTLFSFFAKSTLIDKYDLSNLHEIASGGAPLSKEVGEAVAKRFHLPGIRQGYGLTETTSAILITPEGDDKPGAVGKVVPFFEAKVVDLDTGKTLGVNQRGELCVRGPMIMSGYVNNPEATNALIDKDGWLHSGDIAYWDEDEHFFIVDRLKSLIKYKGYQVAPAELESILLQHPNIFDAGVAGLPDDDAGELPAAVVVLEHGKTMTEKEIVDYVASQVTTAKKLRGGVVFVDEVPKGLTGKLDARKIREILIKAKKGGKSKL
#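 Purified P. pyralis luciferase, 10 nM final, with Km-level 10 uM D-luciferin and 10 uM ATP in 50 mM Tris acetate pH 7.5, 10 mM Mg acetate, 0.01% Tween-20, 0.05% BSA; 6-point qHTS titration about 60 µM downward; luminescence read.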
# NPC1 prom act: activators of NPC1 promoter. 320,000 compounds, 2.4% hits. Potency, µM (doses to about 9.22 µM), inactives show top-dose activation, usual class: activators. Huh7 NPC1 promoter luciferase reporter, 24 h; further: % of control where 0% means no effect; nearly all actives have a fitted effect of over 60% in size
#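 Quantitative HTS used a cell-based reporter: Huh7 cells stably bearing the NPC1 promoter upstream of luciferase were treated with compounds for 24 h, and promoter activation was read as luminescence.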
# ELG1 genotoxic: induces genotoxicity in HEK293T cells with luciferase-tagged ELG1. HEK293T ELG1-luciferase reporter, luminescence, 16 h. Potency, µM (doses to about 46 µM), for the others: at the top dose activity change, positive = activation, most hits filed as activators. 330,000 compounds, 1.3% hits. AID 504466; further: % of control where 0% means no effect; nearly all actives have a fitted effect of over 60% in size
#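 After overnight (16 hr) compound treatment at 37 °C, ELG1-luciferase HEK293T cells were lysed with ONE-Glo; luminescence quantified 30 min later at room temperature.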
# Rab9 promoter act: activators of Rab9 promoter; Huh7 Rab9 promoter-luciferase reporter, luminescence, 24 h; Potency, µM (top dose mostly 9.22 µM), for inactives: top-dose activation, negative = inhibition, actives largely listed as activators; 320,000 compounds, 2.8% hits; AID 485297; further: % of control where 0% means no effect; nearly all actives have a fitted effect of over 60% in size
#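 Huh7 cells stably carrying Rab9 promoter–luciferase reporter, plated 1500 cells/well, compound added after 2 h and incubated 24 h at 37 °C; luciferase luminescence then read after 10 min with detection reagent.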
# SMN2 splice enh: increases expression of the SMN2 splice variant; HEK293 SMN2-luciferase splicing reporter, luminescence, 30-36 h; Potency, µM (titrated, usually from 46.1 µM), for inactives: top-dose activity change, positive = activation, usual class: activators; 210,000 compounds, 2.8% hits; AID 1458; further: % of control where 0% means no effect; nearly all actives have a fitted effect of over 55% in size
#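 qHTS luciferase splicing reporter: luminescence rises when SMN2 exon 7 is included in transfected HEK293 cells. Compound exposure lasted 30-36 h at 37C, with 4.5 mM final sodium butyrate as control, followed by a ONE-Glo read.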
# Starred values were filed as active, the others as inactive; ? = inconclusive; nt = no result shown; [ ] = another dose, or the depositor's remark. An excerpt weighted towards active compounds, which were near 7.5% of everything screened. The call rests on the fitted dose curve; in most records, active means well fitted curve in the direction sought with a large enough effect; inconclusive means small, poorly fitted or top-dose-only effect, or another doubt; inactive means no such curve, though single readings can be large; an effect the other way counts as inactive or inconclusive. Potency means the concentration at half of the fitted maximal effect.
SMILES,FLuc modulator,NPC1 prom act,ELG1 genotoxic,Rab9 promoter act,SMN2 splice enh
Cc1ccc(N=Nc2cc(C)ccc2O)c(C)c1,4.8µM*,?,?,?,nt
Cc1ccc(Nc2nc(N)nc(CC#N)n2)cc1,11µM*,?,18µM*,?,18µM*
O=C(Nc1ccc2[nH]ncc2c1)c1ccccc1Br,17µM*,3.2µM*,8%,?,nt
Cc1ccc(CN(C(=O)COc2cccc([N+](=O)[O-])c2)c2ccccn2)cc1,1%,nt,nt,nt,nt
O=C(Nc1cccc(C(=O)N2CCN(c3cccc(Cl)c3)CC2)c1)c1nsc2ccccc12,2.7µM*,nt,nt,nt,nt
COc1ccc(C(=O)CSc2ccc(-c3ccccc3)nn2)cc1,-16%,0%,-1%,-5%,11%
COc1ccc(NC(=O)c2ccco2)cc1NC(=O)c1c(OC)cccc1OC,15µM*,0%,1%,5%,3%
CCCCNS(=O)(=O)c1ccc2nc(-c3cccs3)cc(C(=O)NCC(OC)OC)c2c1,1%,1%,-7%,-4%,-12%
O=C(Nc1ccc(-c2nc3ccccc3s2)c(O)c1)C1=COCCO1,0.48µM*,0.5µM*,16µM*,0.71µM*,2.2µM*
CCc1ccc(N2CCn3c2nc2c3c(=O)n(Cc3ccc(F)cc3)c(=O)n2C)cc1,9.5µM*,nt,nt,nt,nt
COc1ccc(NS(=O)(=O)c2cc3[nH]c(=O)c(=O)[nH]c3cc2C)cc1OC,-1%,nt,nt,nt,nt
CC1CCC(NC(=O)C2COc3ccccc3O2)CC1 (configuration not stated),-5%,18%,15µM*,20%,nt
Cc1ccc(-c2nnc(NC(=O)C3=COCCO3)o2)c(C)c1,15µM*,19%,8%,11%,nt
CCOc1ccc(C(=O)Nc2cc(-c3nc4ccccc4[nH]3)ccc2Cl)cc1[N+](=O)[O-],?,-1%,8%,-7%,-32%
Cc1ccc(-c2noc(CN(C3CCCCC3)S(=O)(=O)c3ccc(C)cc3)n2)cc1,-2%,nt,nt,nt,-9%
CC(=O)N1CCCc2cc(S(=O)(=O)N3CCC(C(=O)NCc4ccc(N(C)C)cc4)CC3)ccc21,0%,nt,nt,nt,nt
CCc1ccc(OCc2cnc(Cl)s2)cc1,21µM*,18%,?,23%,10%
CCc1ccc(NC(=O)C(=O)NCC2CCCN2S(=O)(=O)c2cccs2)cc1 (configuration not stated),0%,-7%,-5%,-4%,nt
CC[C@@]1([N+](=O)[O-])C[C@H]2C=C[C@@H]1C2,nt,nt,nt,nt,-6%[9.22 µM]
CSc1nnc(-c2cc3c(s2)-c2ccccc2CC3)o1,4.8µM*,12%,?,?,18µM*
O=C(Nc1ccc(-n2ccc(C(F)(F)F)n2)cc1)c1cccs1,11µM*,2.8µM*,?,3.2µM*,nt
COc1ccc(Nc2c(-c3ccc(C)o3)nc3cc(C)ccn23)cc1,17µM*,nt,nt,nt,-4%
CC(=O)N/C(=C\c1ccccc1)C(=O)OC(C)C(=O)Nc1ccccc1F (configuration not stated),0%,1%,-5%,4%,nt
COc1ccc2c(c1)CCc1c(C(=O)NCc3ccco3)noc1-2,7.6µM*,3.5µM*,?,1.6µM*,7.1µM*
COC(=O)c1ccc(C(=O)NC(=S)Nc2nc3c(s2)CCCC3)cc1,15µM*,4µM*,11%,?,?
SMILES,FLuc modulator,NPC1 prom act,ELG1 genotoxic,Rab9 promoter act,SMN2 splice enh
COc1ccc(-n2nc([N+](=O)[O-])c(=NCCC3=CCCCC3)n2O)cc1,?,?,?,3.5µM*,?
Cc1cccc2cc(/C=N/Nc3ccc(C(=O)O)cc3)c(Cl)nc12,0.67µM*,0.4µM*,5.2µM*,0.4µM*,nt
Cc1ccc(Nc2c(-c3ccccc3)nc3cnccn23)cc1,-3%,0%,2%,-7%,7%
COc1ccc(CNC(=O)C2CCCN(S(=O)(=O)c3ccc4c(ccn4C)c3)C2)c(OC)c1 (configuration not stated),0%,nt,nt,nt,nt
CC1=C(C(=O)N2CCOCC2)C(c2ccc(OC(F)F)cc2)NC(=S)N1c1ccccc1 (configuration not stated),-1%,1%,0%,-3%,-6%
c1ccc(-c2cn3c(n2)SCC3)cc1,?,17%,8%,21%,22%
Cc1nnc(N2CCN(c3ccc(Cl)cc3)CC2)c2c1nnn2Cc1ccc(F)cc1,0%,nt,nt,nt,1%
CC(C)NC(=O)N1CCN(S(=O)(=O)c2ccc3c(ccn3C)c2)CC1,0%,nt,nt,nt,nt
Nc1ccc2nc(-c3cccc(-c4nc5ccc(N)cc5[nH]4)n3)[nH]c2c1,9.5µM*,1%,-4%,3%,nt
CCCCN(C)C(=O)CCC(=O)Nc1ccc2nc(N3CCN(C)CC3)cc(C)c2c1,-6%,1%,1%,-6%,1%
Cc1[nH]nc(-c2ccc(O)cc2O)c1-c1nc2ccccc2s1,-13%,0%,19%,0%,-20%
Cn1ccc(C(=O)N/N=C/c2c[nH]c3ccccc23)n1,15µM*,?,?,?,nt
CCOc1cc(C)c(S(=O)(=O)Nc2ccc3cn[nH]c3c2)cc1C,-5%,-3%,-6%,-30%,-55%
Cc1ccccc1NC(=O)c1ccc2[nH]c(C)c(C)c2c1,21µM*,nt,nt,nt,nt
O=C(c1ccco1)N1CCN(C(=O)c2ccc(-c3ccccc3Cl)o2)CC1,9.5µM*,?,14%,2.8µM*,nt
O=C(Nc1ccc(Br)cc1)Nc1ccccc1F,4.8µM*,1.6µM*,?,2.8µM*,nt
O=C1CCC=C1C(O)c1ccc2c(c1)OCO2 (configuration not stated),nt,nt,nt,nt,1%
Cc1cnc(C(=O)Nc2ccc(F)c(F)c2)cn1,?,?,16µM*,2.5µM*,13µM*
O=C(N/N=C/c1cccc(O)c1)c1ccccc1O,1.5µM*,1%,?,8%,nt
Cc1ccc(-n2cnc3cc(NCc4cccs4)ccc32)cc1,11µM*,?,9.2µM*,?,-22%
O=C(O)C1(C(=O)O)CCN(S(=O)(=O)c2ccccc2)CC1,nt,nt,nt,nt,-2%[9.22 µM]
Cc1ccc(O)c(CNc2cccc(C)n2)c1,-23%,2%,1%,4%,nt
CCOc1ccc(NS(=O)(=O)c2cc(NC(=O)c3ccc(C)cc3)ccc2Cl)cc1,13µM*,-29%,-5%,-27%,-68%
O=C(Cc1n[nH]c(=O)c2ccccc12)OCC(=O)c1ccc(F)cc1,4%,-2%,0%,1%,nt
Cc1ccc(S(=O)(=O)NCC(=O)NCC2CCCCC2)cc1C,4%,5%,-2%,0%,nt
COc1ccc(NC(=O)c2ccc(C)cc2)c[n+]1[O-],?,15%,8%,10%,nt
CCOc1ccc(NC(=O)C(C)Oc2ccccc2C(=O)Nc2ccc(C)c(Cl)c2)cc1 (configuration not stated),12µM*,0%,-8%,7%,15%
